# Source: PubChem BioAssay (NCATS)
# Inconclusive results are not listed. Unmarked numbers belong to inactive results. Active and inactive are the calls of the source. The call rests on the fitted dose curve; in most records, active means well fitted cell-killing curve with a large enough effect; inconclusive means small, poorly fitted or top-dose-only effect, or effect the other way; inactive means no such curve, though single readings can be large or run the other way.
# Assay: Quantitative High-Throughput drug screen in 47 multiple myeloma cell lines against the NCATS MIPE library collection: KMS12PE_JCRB cell viability assay (AID 1918972); further: nearly all actives have a fitted effect of over 30% in size
# Conditions: KMS12PE myeloma viability, CellTiter-Glo ATP, 48 h; series mostly up to 45.8 µM; viability: at the top concentration
# From the text: PI: Beverly A. Mock Ph.D.
# Laboratory of Cancer Biology and Genetics,
# Center for Cancer Research, National Cancer Institute,
# National Institute of Health, Bethesda, Maryland
# Drug resistance and disease progression are common in multiple myeloma (MM) patients, underscoring the need for new therapeutic combinations. […] We hypothesized that effective combinations would reduce MYC expression and enhance p16 activity. […] These preclinical data identify potentially useful drug combinations for evaluation in drug-resistant MM and reveal potential mechanisms of combined drug sensitivity.
# Described herein is the primary MIPE qHTS used to cherrypick compounds. Validated compounds were then further tested for potential synergistic activiy.
# [1] Peat TJ, Gaikwad SM, Dubois W, Gyabaah-Kessie N, Zhang S, Gorjifard S, Phyo Z, Andres M, Hughitt VK, Simpson RM, Miller MA, Girvin AT, Taylor A, Williams D, D'Antonio N, Zhang Y, Rajagopalan A, Flietner E, Wilson K, Zhang X, Shinn P, Klumpp-Thomas C, McKnight C, Itkin Z, Chen L, Kazandijian D, Zhang J, Michalowski AM, Simmons JK, Keats J, Thomas CJ, Mock BA. Drug combinations identified by high-throughput screening promote cell cycle transition and upregulate Smad pathways in myeloma. Cancer Lett. 2023 Aug 1;568:216284. doi: 10.1016/j.canlet.2023.216284. Epub 2023 Jun 24. PMID: 37356470; PMCID: PMC10408729.
# SEQUENCE No. (e.g., 1, 2, 3, etc.); […] (e.g., Cells, Incubation, Reagent, etc.); VALUE and DESCRIPTION.
# 1; Cells; 5 uL; white, solid bottom 1536-well Greiner assay plate.
# 2; Compounds; 23 nL; Kalypsis pin tool (Wako USA) equipped with a 1536-well pin head to transfer to the assay plates.
# 3; Incubation; 48 hours; 37C incubation.
# 4; Reagent;5uL; CellTiter Glo (Promega).
# 5; Detector; 425V; Luminescence; Viewlux PerkinElmer.
# NOTES (numbers refer to Sequence numbers above)
# 1. The cell-based screening methods employed in this study were like those previously published. Briefly, the corresponding myeloma cell lines were screened in 1,536-well plates with 500 cells, 5-uL per well for inhibition of cell viability (assessed by measuring ATP levels with CellTiterGlo).
# 2. NCATS MIPE 4.0 library of approved and investigational drugs were added using the Kalypsis pin tool. Wells treated with DMSO only for 100% viability and media only wells for 0% viability were used as controls.
# 3. The assay plates were covered and incubated for 48 hours in a 37C, 5% CO2 incubator with controlled humidity.
# 4. After 48 hours, CellTilter-GloTM luminescent substrate mix (Promega) reagent was added to the assay plate and plates we incubated for 5 min at room temperature.
# 5. Signal was measured as median relative luminescence units on a ViewLux (PerkinElmer) multiplate reader.
# [1] Heske CM, Davis MI, Baumgart JT, Wilson K, Gormally MV, Chen L, Zhang X, Ceribelli M, Duveau DY, Guha R, Ferrer M, Arnaldez FI, Ji J, Tran HL, Zhang Y, Mendoza A, Helman LJ, Thomas CJ. Matrix Screen Identifies Synergistic Combination of PARP Inhibitors and Nicotinamide Phosphoribosyltransferase (NAMPT) Inhibitors in Ewing Sarcoma. Clin Cancer Res. 2017 Dec 1;23(23):7301-7311. doi: 10.1158/1078-0432.CCR-17-1121. Epub 2017 Sep 12. PMID: 28899971; PMCID: PMC6636827.
# Potency means the concentration at half of the fitted maximal effect.
SMILES,Potency,viability
Cc1c(C(=O)NN2CCCCC2)nn(-c2ccc(Cl)cc2Cl)c1-c1ccc(Cl)cc1,14.8 µM (active),–
Cc1nc(Nc2ncc(C(=O)Nc3c(C)cccc3Cl)s2)cc(N2CCN(CCO)CC2)n1,0.372 µM (active),–
O=c1oc2cc(O)ccc2s1,–,98.9%
CCC[C@@H]1C[C@@H](C(=O)N[C@@H]([C@H]2O[C@H](SC)[C@H](O)[C@@H](O)[C@H]2O)[C@@H](C)O)N(C)C1,–,101%
CC[C@]1(O)C[C@H]2CN(CCc3c([nH]c4ccccc34)[C@@](C(=O)OC)(c3cc4c(cc3OC)N(C=O)[C@H]3[C@@](O)(C(=O)OC)[C@H](OC(C)=O)[C@]5(CC)C=CCN6CC[C@]43[C@@H]65)C2)C1,0.0743 µM (active),–
Cc1nc2n(c(=O)c1CCN1CCC(c3noc4cc(F)ccc34)CC1)CCCC2,–,89.1%
O=C(OC1C[C@H]2CC[C@@H](C1)[N+]21CCCC1)C(O)(c1ccccc1)c1ccccc1 (stereo not given in full),–,89.6%
CN(C)CCCC1(c2ccc(F)cc2)OCc2cc(C#N)ccc21 (stereo not given),–,75.8%
Cc1ccc(C(=O)c2cc(O)c(O)c([N+](=O)[O-])c2)cc1,18.7 µM (active),–
C=CCc1cc(OC)c(O)c(C(=O)NCCO)c1,–,111%
Cc1cc(C2CCCCC2)n(O)c(=O)c1,11.8 µM (active),–
NC(=NCc1ccccc1)NC(=O)c1nc(Cl)c(N)nc1N,23.5 µM (active),–
c1cnc2cc3c(cc2n1)C1CNCC3C1,–,102%
C=C(c1ccc(C(=O)O)cc1)c1cc2c(cc1C)C(C)(C)CCC2(C)C,–,90.9%
C[C@@H](c1ncncc1F)[C@](O)(Cn1cncn1)c1ccc(F)cc1F,–,100%
CN(C)c1ccc(O)c2c1C[C@H]1C[C@H]3[C@H](N(C)C)C(=O)C(C(N)=O)=C(O)[C@@]3(O)C(=O)C1=C2O,–,132%
CCCCCCCCOc1ccccc1C(=O)Nc1ccc(C(=O)OCC[N+](C)(CC)CC)cc1,4.69 µM (active),–
O=C(NOCC1CC1)c1ccc(F)c(F)c1Nc1ccc(I)cc1Cl,14.8 µM (active),–
Nc1nc(Cl)nc2c1ncn2[C@H]1C[C@H](O)[C@@H](CO)O1,0.0372 µM (active),–
CC(C)[C@H](N)C(=O)OCCOCn1cnc2c(=O)[nH]c(N)nc21,23.5 µM (active),–

SMILES,Potency,viability
S=c1nc[nH]c2nc[nH]c12,2.35 µM (active),–
c1ccc2[nH]c(-c3cscn3)nc2c1,–,118%
CC(=O)NC[C@H]1CN(c2ccc(N3CCOCC3)c(F)c2)C(=O)O1,–,132%
Nc1cccc2c1CN(C1CCC(=O)NC1=O)C2=O (stereo not given),–,116% [at 92.2 µM]
C[C@H](Cn1cnc2c(N)ncnc21)OCP(=O)(O)O,–,129%
Cc1ncc([N+](=O)[O-])n1CC(C)O (stereo not given),–,101%
CCOC(=O)C1=C[C@@H](OC(CC)CC)[C@H](NC(C)=O)[C@@H](N)C1,–,80.8%
N=C(N)c1ccc2cc(OC(=O)c3ccc(N=C(N)N)cc3)ccc2c1,–,85%
COc1c(O)cc2c(c1O)[C@@H]1O[C@H](CO)[C@@H](O)[C@H](O)[C@H]1OC2=O,–,118%
CC(C)(S)[C@@H](N)C(=O)O,–,105%
COc1ccc(C2(C#N)CCC(C(=O)O)CC2)cc1OC1CCCC1 (stereo not given),–,116%
CNC[C@H](O)c1ccc(O)c(O)c1,–,91.6% [at 92.2 µM]
CC(C)c1nc(CN(C)C(=O)N[C@H](C(=O)N[C@@H](Cc2ccccc2)C[C@H](O)[C@H](Cc2ccccc2)NC(=O)OCc2cncs2)C(C)C)cs1,–,100%
COC(=O)C1=C(C)NC(C)=C(C(=O)OC(C)C)C1c1cccc2nonc12 (stereo not given),–,90.3%
CC(C)c1ccc2c(c1)c(SC(C)(C)C)c(CC(C)(C)C(=O)O)n2Cc1ccc(Cl)cc1,–,83.5%
CC(C)c1ccc2oc3nc(N)c(C(=O)O)cc3c(=O)c2c1,–,87.4%
CC1(C)CCC(C)(C)c2cc(NC(=O)c3ccc(C(=O)O)cc3)ccc21,20.9 µM (active),–
COc1cc2nc(N3CCN(C(=O)C4CCCO4)CC3)nc(N)c2cc1OC (stereo not given),16.6 µM (active),–
Nc1nc(N)c(N=O)c(OCC2CCCCC2)n1,4.69 µM (active),–
CN1CCC(=C2c3ccccc3CCc3sccc32)CC1,23.5 µM (active),–
